# Screening results deposited in PubChem by National Center for Advancing Translational Sciences (NCATS).
# In the library only some 7.3% were active in any assay of this set; here they are far more common.
# HCV inh: inhibitors of hepatitis C virus infection. Huh7.5.1 HCVcc-Cre infection, luciferase reporter, 44 h. Potency, µM (top dose mostly 41.8 µM), usual class: inhibitors. 340,000 tested, 3.4% active; active = well fitted inhibition curve with a large enough effect; inconclusive = small, poorly fitted or top-dose-only effect, or another doubt; inactive = no such curve, though single readings can be large or run the other way
#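 HCVcc-Cre virus at an moi near 0.5 was added right after compound to cells cultured 4 h from seeding (1,000 cells/well). Luciferase activity was determined 44 h later, 15 min after substrate addition at RT.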
# Vaccinia mCherry: inhibitors of vaccinia virus infection (mCherry reporter signal); 310,000 tested, 0.63% active; Potency, µM (doses to about 36.5 µM), most hits filed as inhibitors; AID 720579; Vaccinia virus mCherry reporter infection, fluorescence; calls by dose curve; tested in A549 cells; note: nearly all actives have a fitted effect of over 35% in size
# Vaccinia Venus: vaccinia inhibition (Venus reporter); Vaccinia virus Venus reporter expression, fluorescence; Potency, µM (top dose mostly 36.5 µM), usual class: inhibitors; 330,000 tested, 0.46% active; calls by dose curve; tested in A549 cells; note: nearly all actives have a fitted effect of over 30% in size
# FMDV inh: blocks foot and mouth disease virus. FMDV antiviral cell-based qHTS. Potency, µM (series often up to 57.9 µM), most hits filed as inhibitors. 410,000 tested, 1.2% active. AID 1159524; calls by dose curve; tested in HEK293T cells; note: read-out not given here; nearly all actives have a fitted effect of over 45% in size
# HCMV inh: blocks human cytomegalovirus replication | HFF cells, HCMV-luciferase reporter, 72 h; hits give low values | activity change, negative = inhibition, % at 57.5 µM | 410,000 tested, 4.5% active; in the data active = activity change below about -60%; inconclusive = no clear call, values can overlap the other calls; inactive = above about -39%
#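 Compounds were evaluated in HFFs infected with an HCMV luciferase reporter virus (MOI 1 PFU/cell). Luciferase in lysates collected 72 h post infection served as the replication measure.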
# Numbers stand for hits; - = inactive; ? = inconclusive; . = no result given; + = active, no number.
SMILES,HCV inh,Vaccinia mCherry,Vaccinia Venus,FMDV inh,HCMV inh
COc1ccccc1Nc1ccc(NC(=O)c2cccc([N+](=O)[O-])c2C)cc1,?,.,.,?,-62
Cc1cccc(C(=O)Nc2cccc(OCc3cc(=O)n4c(C)csc4n3)c2)c1,.,-,-,-,-
COc1cccc(C(=O)OCC(=O)N2CCC(Cc3ccccc3)CC2)c1OC,-,.,.,?,-
O=C(Cc1ccsc1)NNC(=O)c1ccccc1O,?,?,-,-,-61
O=[N+]([O-])c1ccc(S(=O)(=O)CC(CN2CCOCC2)N2CCOCC2)cc1 (stereo unspecified),11.2µM,?,?,-,-101.9
Cc1c(C(=O)N(Cc2ccccc2F)C2CCS(=O)(=O)C2)oc2ccc(F)cc12 (stereo unspecified),.,-,-,-,-
CC(/C=C1\SC(=S)N(CCC(=O)Nc2ccc(O)cc2)C1=O)=C\c1ccccc1,7.9µM,-,-,-,?
O=C(Nc1ccc2nc(SCC(=O)N3CCc4ccccc43)sc2c1)c1ccccc1,.,-,-,-,-
O=C(CSc1oc(-c2ccccc2)nc1S(=O)(=O)c1ccc(Cl)cc1)NC1CCCCC1,.,-,-,-,-
CON(C)C(=O)CCN(C(=O)OC(C)(C)C)c1ccccc1,-,-,-,-,-
CC1CN(CC(=O)Nc2cccc(C(=O)Nc3cccc(C(F)(F)F)c3)c2)CC(C)O1 (stereo unspecified),?,-,?,?,-
CCOc1ccccc1NC(=O)CN1C(=O)CC(c2ccco2)Sc2ccccc21 (stereo unspecified),.,-,-,-,-87.0
O=C(/C=C/c1ccco1)Nc1ccccn1,?,-,-,-,-
COc1cc(N)c(Cl)cc1C(=O)OCC(=O)NCC1CCCCC1,10µM,-,-,-,-66
Cn1cc([N+](=O)[O-])c(C(=O)Nc2ccc3nc(-c4ccccc4)[nH]c3c2)n1,?,?,?,-,-83
CN1CCN(c2nccc3[nH]c(-c4cccc(F)c4)nc23)CC1,.,.,.,.,-
Brc1ccc(-[n+]2c(-c3ccccc3)cc(-c3ccccc3)cc2-c2ccccc2)cc1,?,-,?,?,-98
Cn1cc(/C=N/NC(=O)COc2ccccc2[N+](=O)[O-])c2ccccc21,?,.,.,-,-64
Cc1ccc(C(=O)Nc2cccc3ccccc23)cc1,-,.,.,-,-
CCC(=O)N1CCc2cc(S(=O)(=O)NCCC(=O)N3CCN(c4cccc(C)c4)C(C)C3)ccc21 (stereo unspecified),14µM,.,.,?,-
O=C(CCCN1C(=O)/C(=C/c2ccccc2)SC1=S)Nc1cccc(O)c1,?,?,?,-,-97
CCc1nnc(NC(=O)c2nc(SCc3ccc(F)cc3)ncc2Cl)s1,.,-,-,-,-
O=C(Nc1ccc(OC(F)(F)F)cc1)C1CCN(S(=O)(=O)c2ccc3[nH]c(=O)ccc3c2)CC1,.,-,-,?,-
O=C(CN1C(=O)CC(c2ccco2)Sc2ccccc21)NC1CCCCC1 (stereo unspecified),-,-,-,-,-
Cc1ccc(-c2cc(NC(=O)COc3c(C)cc(C)cc3C)on2)cc1,.,-,-,-,-
SMILES,HCV inh,Vaccinia mCherry,Vaccinia Venus,FMDV inh,HCMV inh
COc1ccc(-n2c(/C=C/c3cccc4ccccc34)nc3ccccc3c2=O)cc1Cl,.,-,-,?,-
O=C(c1ccc(S(=O)(=O)N2CCCCCC2)cc1)N1CCC(CN2C(=O)c3cccc4cccc(c34)C2=O)CC1,10µM,.,?,-,-
COC(=O)C1CCN(Cc2ccc3c(c2)CN(C(=O)c2cc(C)nc(C)n2)CCO3)CC1,.,-,-,-,.
COC(=O)C1=C(c2ccc3ccccc3c2)C[C@@H]2CC[C@H]1N2C(=O)N1CCCC1,10µM,?,?,?,.
OCCN1CCN(CC/C=C2/c3ccccc3Sc3ccc(Cl)cc32)CC1,11µM,-,?,-,?
O=C(c1ccccc1F)N1CC(=O)N2[C@H](CO)[C@H](c3ccc(Br)cc3)[C@@H]2C1,.,.,.,.,-
O=C(CSc1nc(-c2cccs2)cc(C(F)(F)F)n1)NCc1ccco1,?,-,-,.,-75
Cc1ccc(NC2(c3ccccc3)C(=O)c3ccccc3C2=O)cc1F,.,-,-,-,-
CC(C)(C)OC(=O)N1CCC(CC2CC(c3cccc(Br)c3)=NO2)(C(=O)NCC2CCCCC2)CC1 (stereo unspecified),-,-,?,-,-
COc1cccc(C2C(=O)N(C3CCCCC3)CC(=O)N2Cc2ccc(Cl)cc2)c1 (stereo unspecified),.,-,-,-,-68
COc1ccc(-c2nc(-c3ccccc3)nc3ccccc23)cc1,.,.,.,.,-
COc1ccc2c(C)cc(SCC#N)nc2c1,?,.,.,-,-
CC(C)c1ccc(NC(=O)C2CCCCN2S(=O)(=O)c2ccccc2)cc1 (stereo unspecified),22.4µM,.,.,-,?
Cc1ccc(CN2CCC(CNC(=O)c3cc4ccc5cccnc5c4[nH]3)CC2)cc1,.,?,?,-,-106.0
Cc1nnsc1Sc1ccccc1C(=O)O,-,-,-,-,-
CC1CCN(Cc2c(C(=O)N/N=C/c3cc(Br)ccc3O)nnn2-c2nonc2N)CC1,3.55µM,?,?,-,-101.6
CCc1ccc(Nc2n[n+](-c3ccccc3)c(-c3ccc(OCc4ccccc4)cc3)s2)cc1,?,-,?,-,-96.4
CC1CCC(C(C)C)C(OC(=O)C[n+]2cc(-c3ccc(Cl)cc3)n3c2CCC3)C1 (stereo unspecified),-,-,-,-,?
COc1cccc(CN2CCC3(CCC(CNC(=O)c4cc(C)nn4C)O3)CC2)c1OC (stereo unspecified),.,-,-,-,.
Cc1ccc(NC(=O)Cc2ccccc2F)cc1S(=O)(=O)N1CCCCCC1,11µM,.,.,-,-78
CO/N=C/C(C#N)=C/c1cc(C(=O)c2ccccc2)cn1C,10µM,-,-,-,-
O=C(CSc1ccccc1)N1CCN(S(=O)(=O)c2ccccc2F)CC1,-,-,-,-,-
CCCn1nc([N+](=O)[O-])c(C(C#N)c2nc3ccccc3s2)c(Cl)c1=O (stereo unspecified),?,.,.,?,-90
COc1cc2nc(N(C)C)c(CNC3CCOC(C)(C)C3)cc2c(OC)c1OC (stereo unspecified),.,-,-,-,.
CCOc1ccc(-c2cc(C(=O)NCCCN3CCCC3)c3ccccc3n2)cc1,?,-,-,-,?
SMILES,HCV inh,Vaccinia mCherry,Vaccinia Venus,FMDV inh,HCMV inh
CCn1c(/C=C/c2ccccc2)nc2ccccc2c1=O,?,.,.,-,-61
CCOC(=O)c1c(S(=O)(=O)NCC(=O)N(C)Cc2ccccc2)c(C)n(C)c1C,.,-,-,-,-
COC(=O)CSCc1nc(-c2ccc(C(=O)OC)cc2)oc1C,.,-,-,-,-63
CC1(C)CC(=O)C2=C(C1)NC(SCC(=O)Nc1ccccc1)=C(C#N)C21CCCCC1,?,.,-,28.2µM,-
CC(=O)Nc1ccc(S(=O)(=O)N2CCN(S(=O)(=O)c3ccccc3)CC2)cc1,-,.,.,-,-
Cc1cccc(C)c1NC(=S)NC(C)CCc1ccccc1 (stereo unspecified),?,-,-,-,-
COC(=O)Cc1[nH]n(-c2nc3ccccc3s2)c(=O)c1C(C)=Nc1ccc(C)cc1,-,-,-,0.35µM,-78
COc1cccc(NC(=O)N[C@H]2CC[C@@]34CCCN3C(=O)CCC[C@H]4C2Cc2ccccc2)c1 (stereo partly specified),.,.,.,.,-
